Laboratory results reported in the supplement of paper PMC6411743.
± gives the standard deviation of the averaged measurements. Of roughly 6,200 targets only a part is listed; those with the largest changes were picked by preference.

compound: Nc1ncnc2c1ncn2[C@@H]1O[C@H](COP(=O)(O)OP(=O)(O)NP(=O)(O)O)[C@@H](O)[C@H]1O [adenylyl imidodiphosphate]; experiment: NP40-soluble protein abundance relative to vehicle (solubility fold change) (ratio); higher = more soluble protein in presence of AMP-PNP; conditions: concentration: 2mM
Outline: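 Values are fold changes against the detergent-processed vehicle, based on vsn-normalised intensities. Jurkat crude lysate was treated at eight concentrations from 0.1 to 10 mM (10 min at room temperature, then 3 min at 37 °C), solubilised with 0.8% NP40 and benzonase, ultracentrifuged and analysed by TMT-labelled LC-MS/MS over three independent experiments.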

Sequence of UniProt Q9P289 (Q9P289 whole entry, looked up, one chain of several): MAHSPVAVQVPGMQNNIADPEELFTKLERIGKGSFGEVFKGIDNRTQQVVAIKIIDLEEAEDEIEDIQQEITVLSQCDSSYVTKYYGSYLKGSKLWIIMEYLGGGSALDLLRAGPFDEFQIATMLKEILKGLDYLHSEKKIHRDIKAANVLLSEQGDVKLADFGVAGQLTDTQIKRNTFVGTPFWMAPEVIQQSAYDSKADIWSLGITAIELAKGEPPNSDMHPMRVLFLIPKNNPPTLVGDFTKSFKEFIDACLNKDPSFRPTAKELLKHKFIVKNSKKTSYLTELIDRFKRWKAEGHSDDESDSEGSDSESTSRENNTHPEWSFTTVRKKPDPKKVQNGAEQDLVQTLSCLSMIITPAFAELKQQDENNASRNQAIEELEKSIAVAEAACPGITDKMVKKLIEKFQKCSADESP
Sequence of UniProt P36873 (P36873 whole entry, looked up, one chain of several): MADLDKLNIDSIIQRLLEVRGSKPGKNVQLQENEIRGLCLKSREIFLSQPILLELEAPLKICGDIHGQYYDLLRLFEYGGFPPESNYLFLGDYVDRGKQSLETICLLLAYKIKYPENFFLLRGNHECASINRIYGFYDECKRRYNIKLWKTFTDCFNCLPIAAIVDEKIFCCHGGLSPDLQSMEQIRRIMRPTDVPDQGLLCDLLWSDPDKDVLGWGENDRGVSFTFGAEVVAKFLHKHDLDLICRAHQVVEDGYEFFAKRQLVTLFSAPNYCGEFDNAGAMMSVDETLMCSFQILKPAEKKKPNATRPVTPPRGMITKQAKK
Sequence of UniProt O95232 (O95232 whole entry, one chain of several): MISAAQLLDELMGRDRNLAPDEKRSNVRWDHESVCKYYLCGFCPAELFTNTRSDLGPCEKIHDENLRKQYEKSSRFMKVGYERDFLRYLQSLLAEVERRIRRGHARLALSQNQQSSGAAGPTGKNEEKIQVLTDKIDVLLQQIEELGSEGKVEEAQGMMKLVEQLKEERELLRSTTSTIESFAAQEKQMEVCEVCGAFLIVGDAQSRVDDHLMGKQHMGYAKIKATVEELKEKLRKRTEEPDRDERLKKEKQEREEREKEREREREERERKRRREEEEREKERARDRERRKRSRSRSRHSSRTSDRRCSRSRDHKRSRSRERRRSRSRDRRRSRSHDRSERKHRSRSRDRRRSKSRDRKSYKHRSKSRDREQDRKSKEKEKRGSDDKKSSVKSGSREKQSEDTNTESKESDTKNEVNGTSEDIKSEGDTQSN
Sequence of UniProt O14735 (O14735 whole entry): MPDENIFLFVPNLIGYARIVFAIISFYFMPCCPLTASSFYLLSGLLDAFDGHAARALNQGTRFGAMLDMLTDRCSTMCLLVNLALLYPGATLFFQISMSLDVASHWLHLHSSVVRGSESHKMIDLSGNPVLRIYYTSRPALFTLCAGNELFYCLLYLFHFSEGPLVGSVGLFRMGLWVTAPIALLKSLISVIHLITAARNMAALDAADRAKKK
Sequence of UniProt O95772 (O95772 whole entry, one chain of several): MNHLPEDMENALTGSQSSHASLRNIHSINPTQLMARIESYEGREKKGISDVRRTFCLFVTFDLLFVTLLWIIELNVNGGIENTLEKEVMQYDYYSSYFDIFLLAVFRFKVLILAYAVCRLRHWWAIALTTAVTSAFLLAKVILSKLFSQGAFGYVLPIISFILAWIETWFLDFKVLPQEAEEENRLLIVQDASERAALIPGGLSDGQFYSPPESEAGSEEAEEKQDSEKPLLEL
Sequence of UniProt Q9H6E5 (Q9H6E5 whole entry, one chain of several): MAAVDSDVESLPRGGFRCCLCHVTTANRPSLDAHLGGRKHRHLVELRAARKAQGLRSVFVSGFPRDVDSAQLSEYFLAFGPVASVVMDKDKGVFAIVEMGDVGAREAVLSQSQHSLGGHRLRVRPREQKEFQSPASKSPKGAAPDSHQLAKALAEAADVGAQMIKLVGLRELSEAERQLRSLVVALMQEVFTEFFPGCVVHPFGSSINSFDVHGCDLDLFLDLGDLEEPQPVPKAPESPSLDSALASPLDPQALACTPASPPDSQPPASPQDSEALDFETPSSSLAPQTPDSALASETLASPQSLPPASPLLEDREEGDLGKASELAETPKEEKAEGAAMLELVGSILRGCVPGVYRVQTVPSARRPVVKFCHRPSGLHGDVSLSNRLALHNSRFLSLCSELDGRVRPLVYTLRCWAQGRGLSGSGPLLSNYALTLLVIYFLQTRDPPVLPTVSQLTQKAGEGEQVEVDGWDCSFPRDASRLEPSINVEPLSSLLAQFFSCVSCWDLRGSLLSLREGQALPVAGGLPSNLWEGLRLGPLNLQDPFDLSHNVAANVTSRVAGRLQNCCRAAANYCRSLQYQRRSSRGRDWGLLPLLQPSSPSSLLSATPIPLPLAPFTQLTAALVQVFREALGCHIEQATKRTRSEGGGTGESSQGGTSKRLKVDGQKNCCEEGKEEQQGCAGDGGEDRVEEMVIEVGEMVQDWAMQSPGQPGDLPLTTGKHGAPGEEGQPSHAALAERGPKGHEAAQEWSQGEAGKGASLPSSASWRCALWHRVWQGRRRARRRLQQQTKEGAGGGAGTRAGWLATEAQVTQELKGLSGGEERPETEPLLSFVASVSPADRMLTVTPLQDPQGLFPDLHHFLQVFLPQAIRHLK
Sequence of UniProt O43633 (O43633 whole entry): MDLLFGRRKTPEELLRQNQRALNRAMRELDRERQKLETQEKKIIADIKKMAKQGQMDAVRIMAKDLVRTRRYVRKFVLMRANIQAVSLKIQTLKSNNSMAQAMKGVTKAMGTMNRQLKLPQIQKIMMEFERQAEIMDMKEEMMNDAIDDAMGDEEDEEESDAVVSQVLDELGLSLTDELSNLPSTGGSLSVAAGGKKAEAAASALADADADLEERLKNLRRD
Sequence of UniProt O43242 (O43242 whole entry): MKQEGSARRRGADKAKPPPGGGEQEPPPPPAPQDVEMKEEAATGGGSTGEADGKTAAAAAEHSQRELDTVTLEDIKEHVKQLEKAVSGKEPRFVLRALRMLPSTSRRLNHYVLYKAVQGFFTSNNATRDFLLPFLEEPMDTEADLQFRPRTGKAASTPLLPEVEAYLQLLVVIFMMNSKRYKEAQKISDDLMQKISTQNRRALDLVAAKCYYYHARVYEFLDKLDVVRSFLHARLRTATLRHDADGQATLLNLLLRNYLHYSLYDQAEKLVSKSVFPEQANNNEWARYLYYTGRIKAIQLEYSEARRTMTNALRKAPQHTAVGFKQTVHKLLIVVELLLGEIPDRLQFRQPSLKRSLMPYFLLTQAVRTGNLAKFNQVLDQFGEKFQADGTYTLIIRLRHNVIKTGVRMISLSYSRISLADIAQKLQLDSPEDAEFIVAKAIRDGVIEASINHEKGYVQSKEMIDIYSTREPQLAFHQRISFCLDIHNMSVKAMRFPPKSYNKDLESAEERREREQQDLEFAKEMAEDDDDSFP
Sequence of UniProt Q13309 (Q13309 whole entry, one chain of several): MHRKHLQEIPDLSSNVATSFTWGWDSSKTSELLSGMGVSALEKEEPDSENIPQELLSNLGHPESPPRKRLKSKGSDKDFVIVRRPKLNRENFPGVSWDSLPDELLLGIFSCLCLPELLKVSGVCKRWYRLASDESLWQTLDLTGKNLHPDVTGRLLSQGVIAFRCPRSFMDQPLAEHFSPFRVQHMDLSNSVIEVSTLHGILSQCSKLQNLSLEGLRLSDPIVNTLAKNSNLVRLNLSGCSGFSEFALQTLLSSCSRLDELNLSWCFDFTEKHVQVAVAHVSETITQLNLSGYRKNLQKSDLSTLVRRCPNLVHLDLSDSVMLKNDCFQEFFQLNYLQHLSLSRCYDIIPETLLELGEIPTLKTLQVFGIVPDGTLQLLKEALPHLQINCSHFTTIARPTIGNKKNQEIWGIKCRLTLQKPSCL
Sequence of UniProt Q13557 (Q13557 whole entry, one chain of several): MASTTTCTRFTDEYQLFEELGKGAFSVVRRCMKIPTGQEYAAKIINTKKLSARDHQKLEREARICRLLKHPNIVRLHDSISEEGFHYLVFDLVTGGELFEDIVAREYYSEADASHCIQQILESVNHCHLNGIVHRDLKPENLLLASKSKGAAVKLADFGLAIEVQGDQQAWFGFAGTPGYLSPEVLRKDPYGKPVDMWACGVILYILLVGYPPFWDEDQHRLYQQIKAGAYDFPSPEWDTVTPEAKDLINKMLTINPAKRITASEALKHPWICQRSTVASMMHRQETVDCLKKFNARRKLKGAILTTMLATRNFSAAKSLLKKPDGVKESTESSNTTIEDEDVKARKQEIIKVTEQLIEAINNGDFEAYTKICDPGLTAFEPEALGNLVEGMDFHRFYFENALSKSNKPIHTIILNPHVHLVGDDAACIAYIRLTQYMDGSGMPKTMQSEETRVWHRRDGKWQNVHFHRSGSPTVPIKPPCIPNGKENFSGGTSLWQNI
Sequence of UniProt Q9NWL6 (Q9NWL6 whole entry, one chain of several): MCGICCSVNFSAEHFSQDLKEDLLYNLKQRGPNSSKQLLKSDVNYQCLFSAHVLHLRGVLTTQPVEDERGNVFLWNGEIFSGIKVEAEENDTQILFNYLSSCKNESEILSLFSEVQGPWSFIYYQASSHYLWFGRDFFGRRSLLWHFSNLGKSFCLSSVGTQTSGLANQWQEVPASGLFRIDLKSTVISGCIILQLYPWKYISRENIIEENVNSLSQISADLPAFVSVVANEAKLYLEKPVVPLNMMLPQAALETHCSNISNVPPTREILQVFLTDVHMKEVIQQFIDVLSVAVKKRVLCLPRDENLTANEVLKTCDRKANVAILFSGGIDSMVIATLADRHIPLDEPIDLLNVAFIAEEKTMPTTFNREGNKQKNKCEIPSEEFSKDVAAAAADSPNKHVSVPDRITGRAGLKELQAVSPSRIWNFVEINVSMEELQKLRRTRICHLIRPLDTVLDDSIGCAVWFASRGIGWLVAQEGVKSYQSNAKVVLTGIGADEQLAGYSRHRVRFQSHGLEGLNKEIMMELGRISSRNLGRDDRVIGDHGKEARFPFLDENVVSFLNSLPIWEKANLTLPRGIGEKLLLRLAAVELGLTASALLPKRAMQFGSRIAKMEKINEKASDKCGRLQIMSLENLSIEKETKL

Target	NP40-soluble protein abundance
C9JKL2|O95772|O95772-2|C9J3F5|C9JJ39|C9JPX5 (UniProt O95772)	1.04 ± 0.036
H7C5A7|O14734 (UniProt O14734)	0.932 ± 0.036
J3KNF8|O43169 (UniProt O43169)	1.34 ± 0.33
SART1 (UniProt O43290)	1.12 ± 0.054
H0YIV9|O43716 (UniProt O43716+H0YIV9)	1.02 ± 0.038
J3KNN5|Q9UJV9 (UniProt Q9UJV9)	1.1 ± 0.043
CHMP2A (UniProt O43633)	1.02 ± 0.094
C9JIF9|P13798 (UniProt P13798)	0.88 ± 0.061
ZC3H11A (UniProt O75152)	0.883 ± 0.1
F8VXC8|Q8TAQ2|Q8TAQ2-2|Q8TAQ2-3 (UniProt Q8TAQ2)	1.07 ± 0.04
I3L4X7|Q13227|Q13227-2 (UniProt Q13227)	1.03 ± 0.059
E9PBG7|E9PF82|Q13557|Q13557-10|Q13557-11|Q13557-12|Q13557-3|Q13557-4|Q13557-5|Q13557-6|Q13557-8|Q13557-9 (UniProt Q13557)	0.989 ± 0.049
A0A0A0MTB8|Q8NI36 (UniProt Q8NI36)	1.15 ± 0.11
F8VU39|J3KPG5|Q9UIF9|Q9UIF9-2|Q9UIF9-3 (UniProt Q9UIF9)	0.9926 ± 0.0061
A0A0B4J220 (UniProt E9PRG8)	1.15 ± 0.057
F5H0R1|Q9H6E5 (UniProt Q9H6E5)	1.01 ± 0.039
E7ESS3|K7EKW3|Q71RG4|Q71RG4-2 (UniProt Q71RG4)	1.03 ± 0.045

Target	NP40-soluble protein abundance
K7EK07|P84243 (UniProt P84243+K7EK07)	1.01 ± 0.094
A0A0A0MTL5|Q13309|Q13309-2 (UniProt Q13309)	0.965 ± 0.037
CDIPT (UniProt O14735)	0.896 ± 0.042
J3KPP4|O95232 (UniProt O95232)	1.06 ± 0.058
F8W1A0|P36873 (UniProt P36873)	0.928 ± 0.056
PSMD3 (UniProt O43242)	0.865 ± 0.055
F5H7W8|Q96C57 (UniProt Q96C57)	1.26 ± 0.088
CCDC85C (UniProt A6NKD9)	1.0044 ± 0.00019
F6TLX2|Q9HC38-2 (UniProt Q9HC38)	1.01 ± 0.014
B4E0Y9|Q8NBY1|Q9P289 (UniProt Q9P289)	1.03 ± 0.059
I3VM54|Q9Y2K7 (UniProt Q9Y2K7)	1.08 ± 0.045
E9PLV1|Q9NQV6|Q9NQV6-1|Q9NQV6-2|Q9NQV6-4|Q9NQV6-5|Q9NQV6-6|Q9NQV6-7|E9PRS0 (UniProt Q9NQV6)	0.963 ± 0.055
G3V4X1|P62191|P62191-2 (UniProt P62191)	0.906 ± 0.049
D6RCD0|Q8NBQ5 (UniProt Q8NBQ5)	0.9738 ± 0.0077
L0R819 (UniProt Q9NWL6)	1.03 ± 0.074
H7BYF2|Q5JRG1|Q9BVL2|Q9BVL2-2|Q9BVL2-3 (UniProt Q9BVL2)	1.1 ± 0.095
